Laboratory results as given in PubChem BioAssay (NCATS).
Several values for one entry are separate records, joined by “and”; a condition that tells them apart may be missing. Equal entries are not always repeated. Records with an inconclusive call do not appear. Activity calls are given as the source filed them. Unless noted, calls come from the whole dose curve; as a rule, active = well fitted curve in the direction sought with a large enough effect; inconclusive = small, poorly fitted or top-dose-only effect, or another doubt; inactive = no such curve, though single readings can be large; an effect the other way counts as inactive or inconclusive.

Assays:
[1] = target: Protein phosphatase 1D (Homo sapiens) (UniProt O15297); assay: RapidFire Mass Spectrometry qHTS Assay for Modulators of WT P53-Induced Phosphatase 1 (WIP1) (AID 1347424);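 note: amount of dephosphorylated VEPPL-S-QETFS peptide product formed by WIP1; series mostly up to about 63 µM; plate controls were DMSO wells for no effect and GSK830371 inhibitor control at 10 µM for full effect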
Chain of Protein phosphatase 1D (Homo sapiens) (O15297 whole entry, looked up): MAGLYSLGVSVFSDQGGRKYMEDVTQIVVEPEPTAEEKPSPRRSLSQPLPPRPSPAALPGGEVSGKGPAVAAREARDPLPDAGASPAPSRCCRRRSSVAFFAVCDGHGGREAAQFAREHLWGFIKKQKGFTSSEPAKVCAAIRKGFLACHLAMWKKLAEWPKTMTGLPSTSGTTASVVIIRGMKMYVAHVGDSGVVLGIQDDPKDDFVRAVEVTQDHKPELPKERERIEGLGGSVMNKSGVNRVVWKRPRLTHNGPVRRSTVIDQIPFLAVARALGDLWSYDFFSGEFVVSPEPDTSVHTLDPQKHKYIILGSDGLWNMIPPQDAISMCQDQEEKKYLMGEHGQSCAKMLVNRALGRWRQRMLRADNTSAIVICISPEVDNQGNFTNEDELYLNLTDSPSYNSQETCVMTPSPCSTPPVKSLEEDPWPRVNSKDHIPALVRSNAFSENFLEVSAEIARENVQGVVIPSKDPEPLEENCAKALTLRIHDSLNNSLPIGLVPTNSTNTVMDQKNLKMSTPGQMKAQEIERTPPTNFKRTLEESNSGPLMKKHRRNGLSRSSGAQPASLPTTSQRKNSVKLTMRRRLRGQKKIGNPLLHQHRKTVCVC
Method in brief: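 WIP1 (10 nM final) was preincubated 1 h at room temperature with compounds in Tris-HCl pH 7.5, 30 mM MgCl2, TCEP, EGTA, BSA; 2 uM VEPPL-pS-QETFS phosphopeptide was added for 5 min, quenched with formic acid, and dephosphorylated product quantified by RapidFire MS.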

[2] = target: Protein phosphatase 1D (Homo sapiens) (UniProt O15297); assay: Rhodamine-PBP qHTS Assay for Modulators of WT P53-Induced Phosphatase 1 (WIP1) (AID 1347425); note: % of control where 0% means no effect
Method in brief: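 WIP1 (5 nM final) was preincubated with compound for 1 hour at room temperature. It then dephosphorylated 10 uM VEPPL-pS-QETFS peptide in Tris-HCl pH 7.5 with 30 mM MgCl2. Released Pi was detected by 10 uM Rh-PBP fluorescence (ex 525/em 598 nm) read at 1-min intervals for 11 min, as delta f1 - f0.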

[3] = Primary qHTS for inhibitors of La Crosse Virus (LACV) - induced cell death in SH-SY5Y cells (AID 1508616);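 note: top concentration of the series differs between compounds; 0% = infected DMSO wells and 100% = uninfected DMSO wells; higher means more rescue of cells from virus-induced death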
Method in brief: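 SH-SY5Y cells (6000/well) plated 24 h, then given compounds by pin transfer and LACV at 0.01 MOI for 6 days at 37C. Viability measured by ATPLite luminescence, normalized to infected DMSO and uninfected DMSO.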

[4] = target: Calcium and integrin-binding protein 1 (Homo sapiens) (UniProt Q99828); assay: Primary qHTS for Identification of Calcium Integrin Binding Protein 1 (CIB1) Competitor (AID 1508620);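 note: GST tagged CIB1 binding a fluorescein labelled alphaIIb integrin peptide tracer; top concentration of the series differs between compounds; % is set by controls: 0 for no effect and ±100 for the full control effect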
Chain of Calcium and integrin-binding protein 1 (Homo sapiens) (Q99828 whole entry, looked up): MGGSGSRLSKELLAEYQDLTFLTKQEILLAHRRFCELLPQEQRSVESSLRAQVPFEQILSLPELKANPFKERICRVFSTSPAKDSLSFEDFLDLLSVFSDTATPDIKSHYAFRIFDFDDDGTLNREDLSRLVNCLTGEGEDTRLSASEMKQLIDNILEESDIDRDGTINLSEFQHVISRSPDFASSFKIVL
Method in brief: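 Fluorescence polarization competition: CIB1-GST (1 uM final) preincubated with compound 15 min at room temperature, then FITC-labeled alphaIIb peptide (100 nM final) added for another 15 min. Polarization read at Ex 480/Em 540.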

[5] = target: Cytochrome P450 2C9 (Homo sapiens) (UniProt P11712); assay: Cytochrome P450 family 2 subfamily C member 9 (CYP2C9) small molecule antagonists: luciferase biochemical (cell-free) qHTS assay (AID 1645842; active = well fitted curve in the direction sought with a large enough effect in the repeat runs; an effect the other way counts as inactive or inconclusive; note: nearly all actives have a fitted effect of over 55% in size; note: potency is the fitted concentration of half-maximal effect)
Chain of Cytochrome P450 2C9 (Homo sapiens) (P11712 whole entry, looked up): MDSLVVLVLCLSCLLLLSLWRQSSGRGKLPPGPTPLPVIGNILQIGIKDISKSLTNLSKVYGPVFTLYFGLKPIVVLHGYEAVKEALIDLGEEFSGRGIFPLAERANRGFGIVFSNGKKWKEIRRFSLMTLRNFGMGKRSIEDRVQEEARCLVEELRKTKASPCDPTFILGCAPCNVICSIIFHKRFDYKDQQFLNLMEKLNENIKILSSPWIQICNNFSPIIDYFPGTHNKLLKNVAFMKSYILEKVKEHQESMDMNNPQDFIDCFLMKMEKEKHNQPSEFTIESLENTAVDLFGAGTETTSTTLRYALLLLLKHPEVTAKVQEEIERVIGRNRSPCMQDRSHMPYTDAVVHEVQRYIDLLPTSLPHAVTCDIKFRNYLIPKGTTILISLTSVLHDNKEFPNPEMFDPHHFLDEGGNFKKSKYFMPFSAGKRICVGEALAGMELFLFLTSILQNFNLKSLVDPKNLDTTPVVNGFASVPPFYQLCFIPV
Method in brief: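 Luminescence, after 20 min with luciferin detection reagent, reflected CYP2C9 turnover during a 1 h NADPH-driven reaction at 37C. Enzyme-substrate mix contained 0.4% bovine serum albumin and was preincubated with compound 10 min at room temperature.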

[6] = Primary qHTS for small molecule stabilizers of the endoplasmic reticulum resident proteome: Secreted ER Calcium Modulated Protein (SERCaMP) assay (AID 1508630); note: % is set by controls: 0 for no effect and ±100 for the full control effect
Method in brief: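 GLuc-SERCaMP-expressing SH-SY5Y cells, pretreated 16 h with compound, are challenged with thapsigargin to empty ER calcium stores; after 4 h, coelenterazine is added directly to the medium and luminescence is imaged.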

[7] = target: Cytochrome P450 2D6 (Homo sapiens) (UniProt P10635); assay: Cytochrome P450 family 2 subfamily D member 6 (CYP2D6) small molecule antagonists: luciferase biochemical (cell-free) qHTS assay (AID 1645840; active = well fitted curve in the direction sought with a large enough effect in the repeat runs; an effect the other way counts as inactive or inconclusive; note: nearly all actives have a fitted effect of over 55% in size; note: potency is the fitted concentration of half-maximal effect)
Chain of Cytochrome P450 2D6 (Homo sapiens) (P10635 whole entry, looked up): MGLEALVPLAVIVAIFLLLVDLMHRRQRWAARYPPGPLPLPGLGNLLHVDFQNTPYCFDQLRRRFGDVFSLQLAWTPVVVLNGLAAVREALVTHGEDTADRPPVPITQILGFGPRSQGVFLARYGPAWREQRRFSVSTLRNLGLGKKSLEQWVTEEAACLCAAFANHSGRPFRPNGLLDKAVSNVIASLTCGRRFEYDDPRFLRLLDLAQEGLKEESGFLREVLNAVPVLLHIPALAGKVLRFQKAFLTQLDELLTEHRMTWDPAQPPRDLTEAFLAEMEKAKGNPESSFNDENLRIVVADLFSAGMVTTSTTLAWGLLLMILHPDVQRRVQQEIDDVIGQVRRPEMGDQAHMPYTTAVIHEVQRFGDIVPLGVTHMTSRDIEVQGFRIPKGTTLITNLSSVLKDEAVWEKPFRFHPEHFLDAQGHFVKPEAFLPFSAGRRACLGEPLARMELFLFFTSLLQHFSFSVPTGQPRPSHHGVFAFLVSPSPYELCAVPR
Method in brief: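 P450-Glo luminescent screen: recombinant CYP2D6 enzyme–proluciferin substrate mix preincubated with compound 10 min at room temperature, then NADPH regeneration added for 1 h at room temperature. Detection reagent added for 20 min; luciferin light read as relative luminescence units.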

[8] = Primary qHTS for inhibitors of nuclear receptor binding SET domain protein 2 (NSD2) in an isogenic RCH-ACV NSD2 p.E1099K mutant (9B) (AID 1645876); note: nearly all actives have a fitted effect of over 70% in size; note: potency is the fitted concentration of half-maximal effect
[9] = Primary qHTS for inhibitors of nuclear receptor binding SET domain protein 2 (NSD2) in an RCH-ACV wild type WT cells (2C) (AID 1645877); note: nearly all actives have a fitted effect of over 70% in size; note: potency is the fitted concentration of half-maximal effect
[10] = A High-Content qHTS Against Drug Library for the Identification of Small Molecules that Inhibit DYT1 Early Onset Primary Dystonia-Associated Cell Pathology (AID 1645839; calls by dose curve; note: potency is the fitted concentration of half-maximal effect)
Method in brief: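 Readout: %pathology, the punctate EGFP-TorsinA distribution from imaging, as the primary channel and cell count as the toxicity counterscreen. HEK293 Flp-In cells expressing delE TorsinA were induced with tetracycline and treated with compound for 48 h.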

[11] = Confirmatory qHTS for small molecule stabilizers of the endoplasmic reticulum resident proteome: Secreted ER Calcium Modulated Protein (SERCaMP) assay (AID 1508628); note: series mostly up to about 76 µM; % is set by controls: 0 for no effect and ±100 for the full control effect; nearly all actives have a fitted effect of over 40% in size
Method in brief: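 SH-SY5Y cells stably expressing GLuc-SERCaMP, treated 16 h with compound (primary 1.53, 7.67, 38.3 uM; confirmation 11 concentrations, up to 76.6 uM), then 100 nM thapsigargin for 4 h. Secreted Gaussia luciferase in medium read by coelenterazine luminescence.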

[12] = Cell Viability qHTS for small molecule stabilizers of the endoplasmic reticulum resident proteome (AID 1508629); settings: cell viability counter-screen, 100 nM thapsigargin for final 4 h;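 note: compound exposure about 46 h in total before the viability read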; note: potency is the fitted concentration of half-maximal effect;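 for max response: human SH-SY5Y neuroblastoma cells carrying the GLuc-SERCaMP reporter; % is set by controls: 0 for no effect and ±100 for the full control effect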
[13] = target: Calcium and integrin-binding protein 1 (Homo sapiens) (UniProt Q99828); assay: Confirmatory qHTS for Identification of Calcium Integrin Binding Protein 1 (CIB1) Competitor (AID 1508617); note: potency is the fitted concentration of half-maximal effect; nearly all actives have a fitted effect of over 65% in size
Method in brief: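 FP competition: CIB1-GST (1 uM final) in 5 mM HEPES pH 7.4, 125 mM NaCl, 5 mM CaCl2, 0.01% Tween20 preincubated 15 min RT with compounds (up to 114 uM), then FITC-alphaIIb peptide (100 nM), 15 min RT; Ex 480/Em 540.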

[14] = target: N-terminal Xaa-Pro-Lys N-methyltransferase 1 (Homo sapiens) (UniProt Q9BV86); assay: Confirmatory qHTS for Inhibitors of N-terminal methyltransferase 1 (NTMT1): MTaseGlo Assay (AID 1645874); note: potency is the fitted concentration of half-maximal effect; nearly all actives have a fitted effect of over 65% in size
Chain of N-terminal Xaa-Pro-Lys N-methyltransferase 1 (Homo sapiens) (Q9BV86 whole entry, looked up): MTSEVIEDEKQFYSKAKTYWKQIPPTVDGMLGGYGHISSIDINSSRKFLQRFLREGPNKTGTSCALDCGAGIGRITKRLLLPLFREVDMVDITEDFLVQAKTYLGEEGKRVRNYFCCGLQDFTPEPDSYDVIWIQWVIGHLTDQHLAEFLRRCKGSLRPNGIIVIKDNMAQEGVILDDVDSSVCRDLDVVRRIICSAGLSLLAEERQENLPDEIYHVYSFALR
Method in brief: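 NTMT1 (125 nM) preincubated 15 min with compound and 100 uM SAM, then 1 uM SPKRIA peptide added for 30 min at room temperature. SAH detected by MTase-Glo luminescence; normalized to no-enzyme and DMSO controls, fitted to 4-parameter Hill.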

[15] = Counterscreen qHTS for small molecule stabilizers of the endoplasmic reticulum resident proteome: GLuc-NoTag assay (AID 1508627);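 note: SH-SY5Y cells given compound then 100 nM thapsigargin to empty ER calcium; series mostly up to about 76 µM; 0% = thapsigargin alone and -100% = DMSO vehicle control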
Method in brief: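 SH-SY5Y cells stably expressing constitutively secreted GLuc (no SERCaMP tag) were pre-incubated 5 h, treated with compound for 19 h, then 100 nM thapsigargin for 4 h at 37C; medium GLuc read by coelenterazine luminescence.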

[16] = target: Cytochrome P450 3A4 (Homo sapiens) (UniProt P08684); assay: Cytochrome P450 family 3 subfamily A member 4 (CYP3A4) small molecule antagonists: luciferase qHTS assay (AID 1645841; active = well fitted curve in the direction sought with a large enough effect in the repeat runs; an effect the other way counts as inactive or inconclusive; note: nearly all actives have a fitted effect of over 45% in size)
Chain of Cytochrome P450 3A4 (Homo sapiens) (P08684 whole entry, looked up): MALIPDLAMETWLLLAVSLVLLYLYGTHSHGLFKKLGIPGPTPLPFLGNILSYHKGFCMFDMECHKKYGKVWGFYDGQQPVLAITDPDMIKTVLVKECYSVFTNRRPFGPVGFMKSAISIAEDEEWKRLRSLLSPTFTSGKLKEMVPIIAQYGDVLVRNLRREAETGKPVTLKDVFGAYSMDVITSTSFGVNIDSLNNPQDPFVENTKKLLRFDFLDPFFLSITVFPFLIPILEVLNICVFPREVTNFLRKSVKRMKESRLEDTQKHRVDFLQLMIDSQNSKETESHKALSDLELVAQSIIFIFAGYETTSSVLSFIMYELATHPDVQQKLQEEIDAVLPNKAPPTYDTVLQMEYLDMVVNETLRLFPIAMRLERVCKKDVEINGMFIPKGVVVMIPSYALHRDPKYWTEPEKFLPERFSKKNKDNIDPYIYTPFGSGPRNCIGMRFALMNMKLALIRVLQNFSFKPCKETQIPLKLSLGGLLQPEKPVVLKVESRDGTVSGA
Method in brief: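 P450-Glo CYP3A4 enzyme with proluciferin substrate was preincubated with DMSO-dissolved compounds for 10 min at room temperature. NADPH regeneration solution started a 1 h reaction. Detection reagent stopped it, and luminescence was read after 20 min.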

CNCC[C@@H](Oc1ccccc1C)c1ccccc1
inactive: Potency [1] | outcome [2] | Potency [3] | Potency [4] | Potency [5]

C/C=C/c1ccc(OC)cc1
inactive: Potency [1] | outcome [2] | Potency [3] | Potency [6] | Potency [7] | Potency [8] | Potency [9]

O=C(N/N=C/c1ccccc1O)c1ccncc1
inactive: Potency [1] | outcome [2] | Potency [3] | Potency [4]
active: Potency [5] 4.36 µM | Potency [8] 6.68 µM | Potency [9] 23.7 µM

O=C(CCCN1CCC(O)(c2ccc(Br)cc2)CC1)c1ccc(F)cc1
active: Potency [7] 2.75 µM | Potency [9] 18.8 µM
inactive: Potency [1] | outcome [2] | Potency [3] | Potency [6] | Potency [5]

CCCCOc1cc(C(=O)NCCN(CC)CC)c2ccccc2n1
inactive: Potency [1] | outcome [2] | Potency [3] | Potency [4] | Potency [5]
active: Potency [7] 8.71 µM | Potency [9] 23.7 µM

CC(C)(CO)[C@@H](O)C(=O)NCCCO
inactive: Potency [1] | outcome [2] | Potency [3] | Potency [7] | Potency [5] | Potency [8] | Potency [9]

Clc1ccc2c(c1)CCc1cccnc1C2=C1CCNCC1
inactive: Potency [1] | outcome [2] | Potency [4] | Potency [6]

CC(=O)Nc1c(I)cc(I)c(C(=O)O)c1I
active: Potency [7] 19.5 µM
inactive: Potency [1] | outcome [2] | Potency [4] | Potency [6] | Potency [10] | Potency [5] | Potency [8] | Potency [9]

C[C@@H]1CN(CCCn2c3ccccc3c3ccccc32)C[C@H](C)N1
active: Potency [12] 31.6 µM | Potency [8] 26.6 µM | Potency [9] 23.7 µM
inactive: Potency [1] | outcome [2] | Potency [4] | Potency [11] | Potency [5]

Cc1cccc(C)c1NC(=O)CN1CCN(CCCC(c2ccc(F)cc2)c2ccc(F)cc2)CC1
inactive: Potency [1] | outcome [2] | Potency [4] | Potency [6] | Potency [10]
active: Potency [7] 2.75 µM | Potency [5] 19.5 µM | Potency [8] 23.7 µM | Potency [9] 11.9 µM

O=c1[nH]c(=O)n([C@H]2C[C@H](O)[C@@H](CO)O2)cc1C(F)(F)F
active: Potency [8] 596 nM and 1.05 µM | Potency [9] 106 nM and 662 nM
inactive: Potency [1] | outcome [2] | Potency [3] | Potency [4] | Potency [7] | Potency [5]

CC(=O)Oc1ccc(C(c2ccc(OC(C)=O)cc2)c2ccccn2)cc1
active: Potency [7] 15.5 µM | Potency [5] 17.4 µM
inactive: Potency [1] | outcome [2] | Potency [4] | Potency [6] | Potency [10] | Potency [8]

CCCCC(CC)CN=C(N)NC(N)=NCCCCCCN=C(N)NC(N)=NCC(CC)CCCC (centres undefined)
inactive: Potency [1] | outcome [2] | Potency [6]
active: Potency [13] 28.2 µM | Potency [10] 11.2 µM | Potency [7] 0.617 µM | Potency [5] 12.3 µM | Potency [14] 18.3 µM | Potency [8] 0.75 µM | Potency [9] 0.841 µM

CC(C)(C)CC(C)(C)c1ccc(OCCOCC[N+](C)(C)Cc2ccccc2)cc1
inactive: Potency [1] | outcome [2] | Potency [3] | Potency [6]
active: Potency [8] 1.19 µM and 1.83 µM | Potency [9] 944 nM and 1.63 µM

CN1C(CCl)Nc2cc(Cl)c(S(N)(=O)=O)cc2S1(=O)=O (centres undefined)
inactive: Potency [1] | outcome [2] | Potency [4] | Potency [6] | Potency [10] | Potency [7] | Potency [5] | Potency [8] | Potency [9]

CCCCCCCCCCCCCCCC[N+](C)(C)CC
active: Potency [7] 0.174 µM | Potency [8] 0.335 µM | Potency [9] 0.299 µM
inactive: Potency [1] | outcome [2] | Potency [3] | Potency [6]

Nc1nc2ncc(CNc3ccc(C(=O)N[C@@H](CCC(=O)O)C(=O)O)cc3)nc2c(=O)[nH]1
inactive: Potency [1] | outcome [2] | Potency [4] | outcome [15] | Potency [11] | max response [12] 22.5% | Potency [10] | Potency [7] | Potency [5] | Potency [8] | Potency [9]

CN1CCC(=C2c3ccccc3Sc3ccccc32)CC1
active: Potency [7] 1.38 µM | Potency [8] 16.8 µM | Potency [9] 11.9 µM
inactive: Potency [1] | outcome [2] | Potency [3] | Potency [4] | outcome [16] | Potency [5]

CN(C)CC/C=C1\c2ccccc2Sc2ccc(Cl)cc21
active: Potency [10] 12.6 µM | Potency [7] 1.23 µM
inactive: Potency [1] | outcome [2] | Potency [3] | Potency [5]

Cc1ccnc(NS(=O)(=O)c2ccc(N)cc2)n1
inactive: Potency [1] | outcome [2] | Potency [3] | Potency [6] | Potency [10] | Potency [7] | Potency [5] | Potency [8] | Potency [9]

CCN(CC)CCOC(=O)C(c1ccccc1)C1CCCCC1 (centres undefined)
inactive: Potency [1] | outcome [2] | Potency [3] | Potency [4]
active: Potency [7] 3.09 µM

CCN(CC)C(=O)/C(C#N)=C/c1cc(O)c(O)c([N+](=O)[O-])c1
active: Potency [5] 0.0436 µM
inactive: Potency [1] | outcome [2] | Potency [3] | Potency [4] | Potency [7]
